Assay outcomes as filed in PubChem BioAssay.
A selection: hits, their analogues and other compounds. The true share with any hit is near 2.2%.
Ba/F3 V617F tox – reduce viability of Ba/F3 cells dependent on JAK2V617F. inhibition, % at 5.6 µM. Ba/F3 EpoR-JAK2V617F viability, ATP luminescence. AID 1446. 1.1% of 220,000 active;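 active = inhibition above the campaign mean plus 3 SD over all tested compounds, cut at about 24% in these data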;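 note: cytokine-independent growth of Ba/F3 cells driven by EpoR plus mutant JAK2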
APP 5UTR inh – APP translation inhibition. SH-SY5Y APP 5'UTR-luciferase reporter, luminescence. inhibition, % at 2 µM. 0.82% of 190,000 active. AID 1285;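 active = inhibition above a set limit, derived from the sample mean plus 3 SD, cut at about 45% in these data; inconclusive = one replicate passes the limit while the other fails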
IEC-6 tox-1 – kills IEC-6 intestinal cells in KLF5 counter-screen; IEC-6 cytotoxicity, luminescence viability; 0.78% of 290,000 active; inhibition, % at 5 µM; in the data active = inhibition above about 22%
KLF5 inh – suppresses KLF5 promoter-driven expression; DLD-1 KLF5 promoter-luciferase reporter, luminescence; inhibition, % at 5 µM; 0.23% of 290,000 active;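 active = inhibition above a per-plate limit of that plate's mean compound inhibition plus 3 SD, cut at about 60% in these data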;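 note: higher means less KLF5 promoter-driven luciferase light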
BaF3 tox – counter-screen for JAK2V617F inhibitors: parental Ba/F3 viability inhibitors; CellTiter-Glo ATP luminescence; inhibition, % at 5.6 µM; 1.1% of 220,000 active;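 active = inhibition above a per-campaign cutoff, the mean inhibition of all tested compounds plus 3 SD, cut at about 27% in these data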
aSyn 5UTR inh – MLPCN primary screen, SNCA 5' untranslated region; alpha-synuclein 5'UTR reporter, inhibitor activity; inhibition, % (tested at 7.5 µM); 0.82% of 300,000 active; in the data active = inhibition above about 60%; inconclusive = no clear call, values can overlap the other calls;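 note: H4 neuroglioblastoma cells stably carrying SNCA 5'UTR luciferase fusion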
KLF5 inh confirm – KLF5 inhibition, confirmation assay; DLD-1 KLF5 promoter firefly luciferase reporter, luminescence; AID 1834; shares compounds with KLF5 inh; 79% of 610 active; inhibition, % at 4 µM;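 active = inhibition above a set limit taken from the earlier primary screen, cut at about 63% in these data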
IEC-6 tox-2 – kills rat IEC-6 cells in KLF5 counter-screen; IEC-6 rat intestinal cells, viability luminescence; shares compounds with KLF5 inh; 56% of 610 active; inhibition, % at 4 µM; in the data active = inhibition above about 23%;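 note: cells exposed to compounds for 48 hours before viability read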
Each line names hits and unclear results; the compound was inactive in the other large screens (follow-up assays come after a bar, where shown).

CN(CC(=O)Nc1ccccc1Cl)C(=O)c1ccc(-c2cccc(C(F)(F)F)c2)o1	none (no result: Ba/F3 V617F tox, APP 5UTR inh, IEC-6 tox-1, KLF5 inh, BaF3 tox)
O=C(Cn1cnc(S(=O)(=O)N2CCCCC2)c1)N1CCN(c2ccc([N+](=O)[O-])cc2)CC1	none (no result: Ba/F3 V617F tox, APP 5UTR inh, BaF3 tox)
Cc1csc(NC(=O)c2cc3c(s2)CCCCC3)n1	KLF5 inh 72, aSyn 5UTR inh 92 | KLF5 inh confirm inactive | IEC-6 tox-2 inactive
O=C(Nc1cccc(Cl)c1)Nc1cccc(C(=O)O)c1	none (no result: APP 5UTR inh)
COC(=O)c1cc(C(=O)N2CCN(c3ccccc3OC)CC2)cc([N+](=O)[O-])c1	Ba/F3 V617F tox 67, APP 5UTR inh 92, IEC-6 tox-1 69, KLF5 inh 74, BaF3 tox 71 | KLF5 inh confirm 80 | IEC-6 tox-2 63
Cc1ccc(-n2nnc(-c3nccs3)n2)cc1	KLF5 inh 63, aSyn 5UTR inh 95 | KLF5 inh confirm 64 | IEC-6 tox-2 inactive
C[C@@H]1C=CC(=O)O[C@@H]1c1ccc(C(F)(F)F)cc1	KLF5 inh 62 (no result: Ba/F3 V617F tox, APP 5UTR inh, BaF3 tox) | KLF5 inh confirm inactive | IEC-6 tox-2 inactive
COc1ccc(OCc2cccc(C(=O)Nn3cc([N+](=O)[O-])cn3)c2)cc1	KLF5 inh 93 | KLF5 inh confirm 103 | IEC-6 tox-2 inactive
CCCc1nc2c(=O)n(C)c(=O)nc-2n(C)n1	Ba/F3 V617F tox 73, KLF5 inh 72, BaF3 tox 85 (no result: aSyn 5UTR inh) | KLF5 inh confirm 112 | IEC-6 tox-2 49
O=C(Nc1ccc(Cl)cc1)Nc1cccc(C(=O)O)c1	KLF5 inh 65.6 | KLF5 inh confirm 72.4 | IEC-6 tox-2 inactive
O=C(N/N=C/c1cc(Cl)cc(Cl)c1O)c1ccncc1	KLF5 inh 77 (no result: APP 5UTR inh) | KLF5 inh confirm inactive | IEC-6 tox-2 inactive
COc1cccc(/C=N/Nc2ccc(C(=O)O)cc2)c1O	APP 5UTR inh 80, KLF5 inh 100, aSyn 5UTR inh 113 | KLF5 inh confirm 111 | IEC-6 tox-2 inactive
CNS(=O)(=O)c1cccc(C(=O)Nc2cccnc2)c1	none
Cc1nn(C)c(C)c1S(=O)(=O)N1CCC(CO)(CC2CCCCO2)CC1 (configuration not stated)	none
CCCN(CC(=O)Nc1ccccc1C)C(=O)CCNC(=O)c1ccccc1Cl	none (no result: Ba/F3 V617F tox, APP 5UTR inh, IEC-6 tox-1, KLF5 inh, BaF3 tox)
O=C(Nc1ccc(N2CCCCC2)cc1)c1ccccn1	KLF5 inh 104, aSyn 5UTR inh 114 | KLF5 inh confirm 100 | IEC-6 tox-2 inactive
CCCCCCCCCn1ccc(=N)cc1	Ba/F3 V617F tox 99, IEC-6 tox-1 54, KLF5 inh 72, BaF3 tox 96, aSyn 5UTR inh 82 (no result: APP 5UTR inh) | KLF5 inh confirm 62 | IEC-6 tox-2 55
Cc1cc(C(=O)COC(=O)c2ccccc2O)c(C)n1Cc1cccs1	KLF5 inh 81, aSyn 5UTR inh 93 | KLF5 inh confirm 78 | IEC-6 tox-2 inactive
CCc1ccc(OCCNC(=O)c2ccco2)cc1	none (no result: Ba/F3 V617F tox, APP 5UTR inh, BaF3 tox)
COc1cccc(/C=N/Nc2ccc([N+](=O)[O-])cn2)c1O	KLF5 inh 85, aSyn 5UTR inh 102 (no result: Ba/F3 V617F tox, APP 5UTR inh, BaF3 tox) | KLF5 inh confirm 72 | IEC-6 tox-2 inactive
Cc1ccc(CCNC(=O)CS(=O)Cc2nc(-c3ccccc3Cl)oc2C)cc1 (configuration not stated)	none (no result: Ba/F3 V617F tox, APP 5UTR inh, BaF3 tox)
O=C(Nc1cccnc1)c1cccs1	Ba/F3 V617F tox 45.7, KLF5 inh 72.2, BaF3 tox 87.5 | KLF5 inh confirm 69.7 | IEC-6 tox-2 inactive
COc1cccc(NC(=O)Nc2cccc(C(=O)O)c2)c1	APP 5UTR inh 51, KLF5 inh 76 | KLF5 inh confirm 65 | IEC-6 tox-2 inactive
Oc1ccc2ccccc2c1N=Nc1ccccc1F	none (no result: APP 5UTR inh)
Cc1ccc2c(c1)COc1c3ccc(C(=O)O)cc3nn1-2	KLF5 inh 92 (no result: Ba/F3 V617F tox, APP 5UTR inh, BaF3 tox) | KLF5 inh confirm inactive | IEC-6 tox-2 inactive
COC/C=C/C1=CC2=CC(=O)C(C)(O)C(=O)C2=CO1 (configuration not stated)	none (no result: Ba/F3 V617F tox, APP 5UTR inh, IEC-6 tox-1, KLF5 inh, BaF3 tox)
Nc1ccc(-c2nc3ccc(C(=O)O)cc3s2)cc1	APP 5UTR inh 67.3, KLF5 inh 108.7, aSyn 5UTR inh 95.4 | KLF5 inh confirm 105.1 | IEC-6 tox-2 inactive
CCOc1ccc(Br)cc1S(=O)(=O)N1CC(C)OC(C)C1 (configuration not stated)	none
C=CCn1cccc(C(=O)Nc2ccc(OC)c(Cl)c2)c1=O	none (no result: Ba/F3 V617F tox, APP 5UTR inh, BaF3 tox)
CCOc1ccc(CCNC(=O)COC(=O)c2cccc(S(=O)(=O)N3CCCC3)c2)cc1OCC	none (no result: Ba/F3 V617F tox, APP 5UTR inh, IEC-6 tox-1, KLF5 inh, BaF3 tox)
COCCN(Cc1cc2cc(C)cc(C)c2nc1Cl)C(=O)Nc1ccccc1	none
O=C(Nc1ccccc1N1CCOCC1)c1ccc([N+](=O)[O-])o1	none (no result: Ba/F3 V617F tox, APP 5UTR inh, BaF3 tox)
O=C1C2C3CCC(C3)C2C(=O)N1c1ccc2ccccc2c1 (configuration not stated)	none (no result: Ba/F3 V617F tox, APP 5UTR inh, BaF3 tox)
COc1cccc(C2=NN(C(=O)c3ccco3)C(c3ccco3)C2)c1 (configuration not stated)	none (no result: Ba/F3 V617F tox, APP 5UTR inh, BaF3 tox)
Cc1ccc(OCC(=O)NNC(=O)c2ccc3c(=O)n4c(nc3c2)CCC4)cc1	none (no result: Ba/F3 V617F tox, APP 5UTR inh, IEC-6 tox-1, KLF5 inh, BaF3 tox)
O=C(O)c1ccc(N/N=C/c2c(F)cccc2Cl)cc1	KLF5 inh 66 (no result: Ba/F3 V617F tox, APP 5UTR inh, BaF3 tox) | KLF5 inh confirm inactive | IEC-6 tox-2 inactive
Cc1ccc(C)c(CSc2nc3[nH]ncc3c(=O)[nH]2)c1	Ba/F3 V617F tox 83.3, APP 5UTR inh 84.8, IEC-6 tox-1 63.2, KLF5 inh 65.4, BaF3 tox 76.2 | KLF5 inh confirm 67.9 | IEC-6 tox-2 53.2
N/C(=N\OC(=O)c1ccc(Cl)cc1Cl)c1ccccn1	KLF5 inh 95, aSyn 5UTR inh 89 | KLF5 inh confirm inactive | IEC-6 tox-2 inactive
COc1cc(C(=O)N/N=C/c2cc([N+](=O)[O-])cs2)cc(OC)c1OC	Ba/F3 V617F tox 81, APP 5UTR inh 95, IEC-6 tox-1 78, KLF5 inh 79, BaF3 tox 77 | KLF5 inh confirm 76 | IEC-6 tox-2 59
Cc1c(C)c2ccc(OCC(=O)Nc3ccccn3)c(C)c2oc1=O	KLF5 inh 91, aSyn 5UTR inh 110 (no result: Ba/F3 V617F tox, APP 5UTR inh, BaF3 tox) | KLF5 inh confirm inactive | IEC-6 tox-2 inactive
Cc1sc2ncnc(NCCCn3ccnc3)c2c1C	none
Cn1c(=O)c2c(nc(NCCNC(=O)c3ccco3)n2Cc2ccc(Cl)cc2Cl)n(C)c1=O	none
N#CCCn1cc(CNC2CCC(O)CC2)c2ccccc21 (configuration not stated)	none (no result: Ba/F3 V617F tox, APP 5UTR inh, BaF3 tox)
CCc1nnc(NC(=O)C(NC(=O)c2ccccc2Cl)C(C)C)s1 (configuration not stated)	none
Cc1cc(C(=O)Nc2ccc(Cl)cc2)c(C)n1-c1ccccc1	KLF5 inh 74, aSyn 5UTR inh 87 (no result: APP 5UTR inh) | KLF5 inh confirm 87 | IEC-6 tox-2 inactive
O=C(NC(=O)c1ccccc1)Nc1ccccn1	KLF5 inh 84, aSyn 5UTR inh 64 (no result: Ba/F3 V617F tox, APP 5UTR inh, BaF3 tox) | KLF5 inh confirm 66 | IEC-6 tox-2 33
O=c1[nH]c(SCc2ccccc2)nc2c1sc1ccccc12	none
O=C(O)CSCC(=O)Nc1ccc(C2CCCCC2)cc1	APP 5UTR inh 68, KLF5 inh 75, aSyn 5UTR inh 108 | KLF5 inh confirm 77 | IEC-6 tox-2 inactive
CCOc1ccc(N=Nc2cc(C(C)C)ccc2O)cc1	none
CC1SCC(NC(=O)c2cccc(Cl)c2)CS1 (configuration not stated)	none (no result: APP 5UTR inh)
